Most compounds without a hit are left out; they make up all but 11% or so of the library.
Pf growth 96h: P. falciparum growth inhibition at 96 hours. actives 6.9% (n = 320,000). AID 504834. P. falciparum luciferase reporter growth, 96 h. Potency, µM (titrated, usually from 28.7 µM), actives largely listed as inhibitors
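Erythrocytes infected with luciferase-expressing P. falciparum were dispensed at 2% hematocrit and 0.05% parasitemia (final), then incubated with compounds 96 hours at 37 C in 5% CO2. Luminescence after detection reagent addition reported growth.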
Pf growth 48h: inhibits P. falciparum growth in the first generation, 48 h. P. falciparum luciferase growth in erythrocytes, 48 h. Potency, µM (titrated, usually from 28.7 µM), most hits filed as inhibitors. actives 5.9% (n = 310,000). AID 504832
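Luciferase-expressing P. falciparum in infected erythrocytes (2% hematocrit, 0.1% parasitemia final) in RPMI 1640/0.5% Albumax were exposed to compound for 48 hours at 37 C, 5% CO2; growth read as luminescence.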
HCV inhibitor: inhibitors of hepatitis C virus infection; AID 651820; Potency, µM (top dose mostly 41.8 µM), usual class: inhibitors; Huh7.5.1 HCVcc-Cre infection, luciferase reporter, 44 h; actives 3.4% (n = 340,000)
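Cells (1,000/well) were plated 4 h before compound, then infected with HCVcc-Cre virus (~0.5 moi). After 44 h further culture, infection was read as luciferase luminescence following a 15 min substrate incubation at room temperature.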
AMA1 RON2 block: inhibitors of Plasmodium falciparum AMA1-RON2 interaction. AlphaScreen AMA1-biotinylated RON2 peptide binding. Potency, µM (series often up to 58.2 µM), hits mostly inhibitors. actives 0.2% (n = 360,000); also: nearly all actives have a fitted effect of over 45% in size
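AMA1 (3D7) with his tag at 25 nM final met compounds first, then biotinylated RON2 peptide at 25 nM; detection used donor plus acceptor beads, 10 µg/mL apiece, read by AlphaScreen after 30 min at room temperature.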
AmpC detergent: AmpC beta-lactamase inhibition with detergent present; actives 0.041% (n = 370,000); AmpC hydrolysis of nitrocefin, absorbance 480 nm, 0.01% Triton; Potency, µM (series often up to 114 µM), hits mostly inhibitors; also: nearly all actives have a fitted effect of over 25% in size
Target sequence (P00811 whole entry, looked up): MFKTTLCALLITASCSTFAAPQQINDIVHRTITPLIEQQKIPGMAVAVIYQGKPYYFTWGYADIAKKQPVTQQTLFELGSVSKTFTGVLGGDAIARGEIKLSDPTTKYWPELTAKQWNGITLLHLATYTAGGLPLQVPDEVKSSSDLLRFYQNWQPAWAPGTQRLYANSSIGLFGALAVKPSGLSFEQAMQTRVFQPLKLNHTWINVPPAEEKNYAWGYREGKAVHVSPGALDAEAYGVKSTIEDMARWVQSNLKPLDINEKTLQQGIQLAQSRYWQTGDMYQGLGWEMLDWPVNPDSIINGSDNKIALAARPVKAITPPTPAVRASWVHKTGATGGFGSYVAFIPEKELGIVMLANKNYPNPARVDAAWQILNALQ
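20 mM phosphate pH 7.0 + 0.01% (detergent screen) or 0.0001% Triton X-100; 5.3 nM AmpC reagent; cpd preinc 15 min RT; nitrocefin (800 uM stock) to start; A480 q20 s × 4 min; Activity was normalised to no-enzyme and no-compound control wells.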
AmpC inh no detg: inhibitors of E. coli AmpC beta-lactamase without detergent; P00811; AmpC nitrocefin hydrolysis, absorbance 480 nm, 0.0001% Triton; Potency, µM (titrated, usually from 57.1 µM), hits mostly inhibitors; actives 0.52% (n = 330,000); also: nearly all actives have a fitted effect of over 20% in size
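20 mM phosphate pH 7.0 + 0.01% (detergent screen) or 0.0001% Triton X-100; 5.3 nM AmpC reagent; cpd preinc 15 min RT; nitrocefin (800 uM stock) to start; A480 q20 s × 4 min; Activity was normalised to no-enzyme and no-compound control wells.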
A number is an active result; n = inactive; u = inconclusive; x = no result given; [ ] = another dose, or the depositor's remark. Calls follow the shape of the dose curve; as a rule, active = well fitted curve in the direction sought with a large enough effect; inconclusive = small, poorly fitted or top-dose-only effect, or another doubt; inactive = no such curve, though single readings can be large; an effect the other way counts as inactive or inconclusive.

SMILES	Pf growth 96h	Pf growth 48h	HCV inhibitor	AMA1 RON2 block	AmpC detergent	AmpC inh no detg
O=C(N/N=C/c1ccc([N+](=O)[O-])o1)c1cc(-c2cccc(Br)c2)nc2ccccc12	0.83µM	u	10µM	n	n	n
COc1ccc(N(C(=O)/C=C/C(=O)Nc2cc(C)on2)C(C(=O)NC2CCCC2)c2ccccc2C)cc1 (centres undefined)	n	9.3µM	u	n	n	n
CS(=O)(=O)Cc1cc(N2CCCC2)nc(-c2ccccc2)n1	n	n	n	n	n	n
Cn1c(=O)c2c(nc(SCC(=O)Nc3ccccc3)n2C)n(C)c1=O	n	n	n	n	u	n
CCOC(=O)c1ccc(NC(=O)c2c(C)nn(-c3ccc(F)cc3)c2-n2cccc2)cc1	x	x	x	x	n	x
Cc1ccc(C(=O)c2sc(Nc3ccc(F)cc3)nc2N)c(C)c1	x	x	x	x	n	x
COc1ccc(C)cc1NC(=O)CSc1ccc(-c2sc(C)nc2C)nn1	n	12µM	10µM	n	n	n
COc1ccc(C(=O)NC(=S)Nc2ccc3oc(=O)ccc3c2)cc1	n	n	u	n	u	n
CCN(CCCNC(=O)CSc1cc(=O)n(CC)c2ccccc12)c1ccccc1	x	x	x	x	n	x
CCC(=O)c1ccc(OCC(=O)N2CCN(S(=O)(=O)c3ccc(Cl)s3)CC2)cc1	10µM	u	u	n	n	n
COCCCN(Cc1ccco1)C(=O)CSc1nc2ncccc2[nH]1	13µM	n	n	n	n	n
O=c1n(Cc2ccc(Cl)cc2)c2ccccc2c2nc(-c3ccccc3)nn12	x	x	x	x	n	x
CCN(CC)c1ccc(/C=C(\C#N)c2nc(-c3cccs3)c(NC(C)=O)s2)cc1	7.4µM	13µM	13µM	x	n	n
COc1ccc(OC)c(S(=O)(=O)NCC(c2cccs2)N2CCc3ccccc3C2)c1 (centres undefined)	u	14.7µM	n	n	n	n
Nc1ccc2nc(-c3cccc(-c4nc5ccc(N)cc5[nH]4)n3)[nH]c2c1	0.522µM	2.08µM	n	n	n	n
Cc1ccc(C(=O)CSc2nnc(COc3cccc4cccnc34)o2)cc1	3.3µM	u	n	n	n	n
CCCCCc1c(C)nc(NCc2ccccc2)[nH]c1=O	x	2.1µM	x	n	n	n
COc1ccccc1NC(=S)NC(NC(=O)C(C)C)C(Cl)(Cl)Cl (centres undefined)	n	7.38µM	n	n	n	n
CCOC(=O)CN(C(=O)CSc1nnc(COc2ccc(OC)cc2)n1CC)c1ccccc1	6.6µM	8.3µM	n	n	n	n
CC(C)COc1cccc(C(=O)Nc2ccc(N3CCOCC3)cc2N2CCOCC2)c1	u	u	7.94µM	n	n	n
CCOc1ccccc1NC(=O)CCn1c(=O)oc2ccccc21	6.6µM	n	n	n	n	n
C=CCNC(=O)c1ccc(N(C)S(=O)(=O)c2ccc(OC)cc2)cc1	u	x	n	n	n	n
O=C(Nc1ccc(N2CCCCC2)c(Cl)c1)c1ccc(N2CCOCC2)c([N+](=O)[O-])c1	u	5.22µM	u	n	n	n
CC(=O)Nc1ccc(NC(=O)c2ccc(COc3ccc(Cl)cc3Cl)o2)cc1	x	x	x	x	n	x
COc1ccc(CNC(=O)CN2C(=O)COc3ccc(S(=O)(=O)N4CCC(C)CC4)cc32)cc1	13µM	n	n	n	n	n
SMILES	Pf growth 96h	Pf growth 48h	HCV inhibitor	AMA1 RON2 block	AmpC detergent	AmpC inh no detg
Cc1cccn2cc(-c3cccc(NC(=O)C(C)C)c3)nc12	x	x	x	x	n	x
CCN(CC)CCOc1ccc(-c2nc3cc(Cl)ccc3s2)cc1	u	n	x	x	x	x
Cc1ccc(OCCn2c(C3CC(=O)N(Cc4ccccc4)C3)nc3ccccc32)cc1 (centres undefined)	u	u	u	n	u	45µM
O=C1NC(=O)C(CCc2ccncc2)(CCc2ccccn2)C(=O)N1c1ccc(Br)cc1 (centres undefined)	n	u	n	u	n	n
CC(C)NC(=S)N/N=C/c1ccc(C(C)(C)C)cc1	u	u	n	n	n	n
Cc1ccc(O)c(-c2cc(-c3cccc(Br)c3)n[nH]2)c1	n	n	u	n	n	n
O=S(=O)(NCCc1csc2nc(-c3ccccc3)nn12)c1ccc(Oc2ccccc2)cc1	x	x	x	x	n	x
C=C1C(=O)[C@@]23[C@H](O)C[C@@H]4C(C)(C)CC[C@H](O)[C@@]4(C)[C@@H]2CC[C@@H]1[C@H]3O	u	15µM	u	n	u	n
Cc1ccccc1NC(=O)CSc1nc(-c2ccc(F)cc2)nc2c1Cc1ccccc1O2	x	x	x	x	n	x
O=C(NCCc1ccc(Cl)cc1)C(=O)NCC(c1ccco1)S(=O)(=O)c1ccc(Cl)cc1 (centres undefined)	x	x	x	x	n	x
COc1ccccc1NC(=O)c1ccc(CN(c2cc(Cl)ccc2C)S(=O)(=O)c2ccccc2)cc1	u	u	n	n	n	n
C=CCNC(=S)N/N=C/c1ccc(N(CC)Cc2ccccc2)cc1	n	6.57µM	u	n	n	n
COc1ccc(Cn2ccc3nc(C)c(C(=O)NCc4cccc(OC)c4)cc3c2=O)cc1	x	x	x	x	n	x
CCCN(C(=O)Cn1cnc2onc(-c3ccc(F)cc3)c2c1=O)c1cccc(Cl)c1	x	x	x	x	n	x
COc1ccc(C2Nc3ccccc3C(=O)N2Cc2ccccc2)cc1CN1CCOCC1 (centres undefined)	13µM	8.3µM	n	n	n	n
Cc1cc(/C=C(/C#N)c2nc3ccccc3[nH]2)c(C)n1-c1cc(C(=O)O)cc(C(=O)O)c1	n	n	n	n	u	n
COc1ccc(NC(=O)COc2ccccc2)cc1Cl	u	n	u	n	n	n
CC(C)(C)C1CCC(CN2C(Nc3ccccc3)=NC[C@@H]2Cc2ccccc2)CC1 (some centres undefined)	x	x	u	n	x	n
CCN(c1ccccc1)S(=O)(=O)c1ccc(OC)c(NC(=O)CCc2nc3ccccc3c(=O)[nH]2)c1	u	u	n	n	u	35.5µM
CCCCCCCC[n+]1cccc2c3ccccc3ccc21	n	1.2µM	1.4µM	n	n	n
COc1ccc(C2=NN(C(=O)c3ccncc3)C(c3ccccc3O)C2)cc1 (centres undefined)	u	u	n	n	n	n
CN(C)Cc1cc(C(C)(C)c2cc(CN(C)C)c(O)c(CN(C)C)c2)cc(CN(C)C)c1O	x	4.15µM	n	n	u	n
COC(CNC(=O)c1ccc(CS(=O)(=O)c2ccc(Br)cc2)o1)OC	n	n[0.00184 µM]	n	n	n	n
COc1ccc(-c2nc3cc(NC(=O)Cc4ccc(OC)c(OC)c4)ccc3o2)cc1	4.1µM	n	7.1µM	n	u	n
O=C(NCc1ccco1)c1cccc(Nc2nc3ccc(Br)cc3[nH]2)c1	13µM	12µM	n	n	n	n
COc1cc(NC(=O)c2csc(-c3ccncc3)n2)cc(C(=O)Nc2cccc(C(F)(F)F)c2)c1	5.22µM	u	n[8.37 µM]	n	n	n
COc1ccc(-c2nc(-c3ccccc3)c(-c3ccc(O)cc3)[nH]2)cc1	x	x	x	x	n	x

Source: PubChem (National Center for Advancing Translational Sciences (NCATS))
